Source: PubChem BioAssay AID492960 (National Center for Advancing Translational Sciences (NCATS), 2010)
Results filed as inconclusive are left out. Entries that show only a call come without a potency. Active and inactive are the calls of the source. The call rests on the fitted dose curve; in most records, active means well fitted curve in the direction sought with a large enough effect; inconclusive means small, poorly fitted or top-dose-only effect, or effect the other way, or another doubt; inactive means no such curve, though single readings can be large or run the other way.

Test: Secondary Assay for lipid storage modulators: HepG2 cell LDSA assay for probe SAR
Conditions: HepG2 lipid droplet BODIPY, laser-scanning cytometry, 18-24 h; series mostly up to 46.1 µM
Source text: NIH Molecular Libraries Probe Production Centers Network [MLPCN] NIH Chemical Genomics Center [NCGC] MLPCN Grant: 1 R03 MH085686-01 Assay Submitter (PI): Beller, Mathias; Max-Planck-Institut fur Biophysikalische Chemie NCGC Assay Overview: Storing lipids as a reservoir for energy or the anabolism of elementary metabolites is a common feature of probably all cells and is conserved from bacteria to humans. The universal cellular lipid storage organelle is the so-called lipid storage droplet (LD). Although ubiquitous, LDs share a simple structure composed of a hydrophobic core that harbors the storage lipids, which is shielded by a droplet-specific phospholipid monolayer to which proteins are attached. The current model of LD biogenesis involves an incorporation of the lipid core into the membrane leaflets of the endoplasmic reticulum (ER) followed by a subsequent budding-like maturation of a LD, which ultimately pinches off. Once released, LD volume can increase by localized lipogenesis or fusion of existing droplet. Storage lipids are re-mobilized enzymatically by lipase activity. Lipase regulation in the adipocyte is heavily studied and involves multiple components including catecholamine signaling, the LD-associated proteins Perilipin and comparative gene identification (CGI-58) and at least two lipases named hormone sensitive lipase (HSL) and adipocyte triglyceride lipase (ATGL). LD regulation outside of the adipocyte is poorly understood and only few components are known. However, there is an urgent need to learn more about ectopic fat depots as mislocalized storage of lipids, for example in the liver or muscle, is an eminent health problem associated with insulin resistance or the metabolic syndrome.
NCGC Assay Protocol Summary: The assay was performed with HepG2 cells, using an oleic acid feeding protocol similar to the S3 assay. We dispensed 4 uL of cells to give 700 cells/well into Greiner bio-one 1,536-well plates (black walled, clear bottom). Triacsin C (Sigma-Aldrich T-4540), an inhibitor of long-chain fatty acyl CoA synthetase that blocks synthesis of triglycerides, was used as a positive control for lipid under-storage using a final concentration of 20 uM. The orexin antagonist, SB408124 - previously identified to stimulate lipid over-storage, was used as a positive control for lipid over-storage using a final concentration of 20 uM. A total of 23 nL of compound solution of different concentrations were transferred to the assay plates using a Kalypsys pin tool equipped with a 1,536-pin array containing 10-nL slotted pins (FP1S10, 0.457-mm diameter, 50.8 mm long; V&P Scientific). One microliter of oleic acid was added (400 uM final concentration), and the plate was lidded with stainless steel rubber gasket lined lids containing pinholes. After 18-24 h incubation at […] and 95% humidity, 4 uL of the dyes BODIPY 493/503 (Molecular Probes) and the Cell Tracker Red CMTPX dye (Molecular Probes) were added to the wells to stain lipid droplets and enumerate cell number, respectively. Fluorescence was detected by excitation of the fluorophores with a 488-nm laser on an Acumen Explorer (TTP Lab Tech). The total intensity in channel 2 (500-530 nm) reflected lipid droplet accumulation. Cells were detected using channel 3 (575-640 nm) with 5-um width and 100-um depth filters. The ratio of the number of objects in PMT channel 2 over the number of objects in PMT channel 3 was also calculated. Percent activity was computed relative to an internal control (100% inhibited lipid droplet deposition due to the presence of 20 uM Triacsin C), which was added to 32 wells/plate.

**Q.** Which Potency does the source give for `CCCn1c(-c2ccc(OC)cc2)cnc1SCC(=O)Nc1nc(C)c(C)s1` here?
**A.** inactive

**Q.** For `CCOc1ccc(CCNC(=O)C2CCCCC2)cc1OCC`, which Potency is on record?
**A.** inactive

**Q.** With `O=C(NC1CCCc2c1cnn2-c1cc(F)cc(F)c1)c1cccc2nccnc12` (stereo unspecified) as the molecule, how does the Potency read?
**A.** inactive

**Q.** With `CCOc1ccc(CCNC(=O)c2cccc(C(=O)c3ccccc3)c2)cc1OCC` as the molecule, how does the Potency read?
**A.** inactive

**Q.** For `CCn1c(C(=O)NCCc2ccc(OC)c(OC)c2)cc2sccc21`, which Potency is on record?
**A.** inactive

**Q.** With `O=C(O)CCc1ccc(NCc2cccc(Oc3ccccc3)c2)cc1` as the molecule, how does the Potency read?
**A.** inactive

**Q.** With `Cc1csc(NC(=O)CSc2ncc(-c3ccccc3)n2Cc2ccco2)n1` as the molecule, how does the Potency read?
**A.** inactive

**Q.** With `O=C(Nc1ccccc1-c1cn2c(CN3CCNCC3)csc2n1)c1cnc2ccccc2n1` as the molecule, how does the Potency read?
**A.** 11.2 µM (active)

**Q.** For `COc1ccc(-n2ncc3c2CCCC3NC(=O)c2cnc(C)cn2)cc1` (stereo unspecified), which Potency is on record?
**A.** 12.5 µM (active)

**Q.** Which Potency does the source give for `CCOC(=O)C1CCN(C(=O)C2(NC(=O)Nc3ccccc3Cl)CC2)CC1` here?
**A.** inactive

**Q.** For `CCn1c(C(=O)NCCc2ccc(OC)c(OC)c2)cc2sc(Cl)cc21`, which Potency is on record?
**A.** inactive

**Q.** With `CCOc1ccc(CCNC(=O)c2cc3sccc3n2Cc2cccc(C)c2)cc1OCC` as the molecule, how does the Potency read?
**A.** inactive

**Q.** With `CCOc1ccc(CCNC(=O)c2cc3sccc3n2Cc2ccc(-n3cncn3)cc2)cc1OCC` as the molecule, how does the Potency read?
**A.** inactive

**Q.** Which Potency does the source give for `O=C(NC1CCCc2c1cnn2-c1ccc(F)cc1F)c1ccccn1` (stereo unspecified) here?
**A.** inactive

**Q.** For `O=C(NC1CCCCC1)NC1(C(=O)N2CCCC2)CCCCC1`, which Potency is on record?
**A.** inactive

**Q.** Which Potency does the source give for `CCOc1ccc(CCNC(=O)c2cc3sc(CC)cc3n2C)cc1OCC` here?
**A.** inactive

**Q.** For `CCn1c(C(=O)NCCc2ccc(OC)cc2)cc2sccc21`, which Potency is on record?
**A.** inactive

**Q.** Which Potency does the source give for `Cc1ccc(-c2cnc(SCC(=O)Nc3nc(C)cs3)n2Cc2ccco2)cc1` here?
**A.** inactive

**Q.** With `CCOc1ccc(CCNC(=O)c2cccs2)cc1OCC` as the molecule, how does the Potency read?
**A.** inactive

**Q.** Which Potency does the source give for `CCOc1ccc(CCNC(=O)c2cc3sccc3n2Cc2ccc(Cl)c(F)c2)cc1OCC` here?
**A.** inactive

**Q.** For `COc1ccc(-c2cnc(SCC(=O)Nc3nccs3)n2Cc2ccccc2)cc1`, which Potency is on record?
**A.** inactive

**Q.** Which Potency does the source give for `O=C(NCCc1ccc2c(c1)OCO2)c1cc2sccc2n1Cc1ccccc1` here?
**A.** inactive

**Q.** With `CCOc1ccc(CCNC(=O)c2cc3sccc3n2Cc2cccnc2)cc1OCC` as the molecule, how does the Potency read?
**A.** inactive

**Q.** For `CCOc1ccc(CCNC(=O)C2COc3ccccc3O2)cc1OCC` (stereo unspecified), which Potency is on record?
**A.** inactive

**Q.** With `CCOC(=O)C1CCN(C(=O)C2(NC(=O)Nc3ccccc3Cl)CCC2)CC1` as the molecule, how does the Potency read?
**A.** inactive

**Q.** With `CN(C)CC(=O)NC1CCCc2c1cnn2-c1ccc(F)cc1F` (stereo unspecified) as the molecule, how does the Potency read?
**A.** inactive

**Q.** Which Potency does the source give for `CCOc1ccc(CCNC(=O)c2cc3sccc3n2Cc2ccccc2)cc1OCC` here?
**A.** 14.1 µM (active)

**Q.** For `COc1ccc(-c2cnc(SCC(=O)Nc3nc(C)cs3)n2-c2ccccc2)cc1`, which Potency is on record?
**A.** inactive

**Q.** With `Cc1cc2c(cc1C1(c3ccc(C(=O)O)cc3)CC1)C(C)(C)CCC2(C)C` as the molecule, how does the Potency read?
**A.** inactive

**Q.** With `O=C(NC1CCCc2c1cnn2-c1ccc(F)cc1F)c1cccc(=O)[nH]1` (stereo unspecified) as the molecule, how does the Potency read?
**A.** inactive

**Q.** Which Potency does the source give for `O=C(NC1CCCc2c1cnn2-c1ccc(F)cc1F)c1ccc(C2(C(F)(F)F)N=N2)cc1` (stereo unspecified) here?
**A.** inactive
